Experimental data published in PubChem BioAssay.
Records with an inconclusive call do not appear. The source made the active and inactive calls.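 The calls were made as follows, unless noted: active = binding below the plate cutoff, the plate median minus 3 SD, with a reading above zero; inconclusive = below the plate cutoff but reading exactly zero; inactive = the rest.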

Legend:
[1] = rapamycin-like changes in RPL19A-GFP expression – cell-based, S. cerevisiae, multiplex flow cytometry, primary screen (AID 1862; in the data active = percent of DMSO control GFP below about 86%;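 also: lower values mimic rapamycin by blocking the RPL19A rise seen in DMSO cells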); conditions: S. cerevisiae RPL19A-GFP strain, flow cytometry fluorescence, 3 h; at 10 µM; stronger effect = lower value
[2] = TOR pathway GLN3 branch reporter MEP2-GFP changes – S. cerevisiae, multiplex flow cytometry, primary screen (AID 1867;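 active = GFP response, as percent of the DMSO control, above the screen-wide mean plus 3 SD, about 139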;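 also: median GFP channel fluorescence of barcode-gated MEP2-GFP cells measured by flow cytometry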); conditions: S. cerevisiae MEP2-GFP strain, 3 h, at 10 µM, stronger effect = higher value, 100% means same as DMSO wells
[3] = TOR pathway RTG branch CIT2 reporter changes – S. cerevisiae, GFP fusion, multiplex flow cytometry, primary screen (AID 1870;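 active = percent response above a set limit, the screen-wide mean plus 3 SD, cut at about 130% in these data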;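 also: barcoded CIT2-GFP strain pooled with four other GFP strains with rapamycin as positive control; median GFP fluorescence per well over plate mean of DMSO wells so 100% = DMSO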); conditions: S. cerevisiae CIT2-GFP expression, 3 h, at 10 µM, stronger effect = higher value
[4] = TOR pathway LAP4-GFP level changes – S. cerevisiae, multiplex flow cytometry, primary screen (AID 1873;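 active = GFP signal, as percent of the solvent control, above the screen mean plus 3 SD, about 149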); conditions: S. cerevisiae LAP4-GFP expression, 3 h, at 10 µM, stronger effect = higher value
[5] = yeast AGP1-GFP level changes, GLN3 branch – cell-based, multiplex flow cytometry, S. cerevisiae, primary screen (AID 1887;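 active = GFP signal above the screen-wide mean plus 3 SD, that is over about 124.5% of the solvent control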;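 also: AGP1-GFP fusion strain of S. cerevisiae within a five-strain barcoded multiplex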); conditions: 3 h, at 10 µM, stronger effect = higher value
[6] = reduced mouse 2C T cell binding to pMHC/ICAM-1 vesicles – MLPCN validation set, flow cytometry, LFA-1/ICAM-1 modulator project, pilot screen (AID 2523;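 active = response below a set limit, under 55% cells CD8-positive and vesicle-bound, and CD8 cells' 90th-percentile brightness under 279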;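 as to vesicle binding response: mean PE anti-B7-1 fluorescence of CD8+ cells relative to row control; 100% = QL9-loaded vesicles with DMSO vehicle in the same plate row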); conditions: 2C mouse CD8+ T cells, at 7 µM, stronger effect = lower value; double positive events: measured here: CD8+/vesicle+ event percentage
[7] = biological target: Integrin beta-1 (Homo sapiens) + Integrin alpha-4 (Homo sapiens) (UniProt P13612+P05556); test: alpha4beta1 integrin LIBS antibody binding reduction – U937 cells, HUTS-21 mAb, flow cytometry, validation set, VLA-4 allosteric modulator project, pilot screen (AID 2674;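 active = inhibition above 50%, about 3 SD of the validation set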;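 also: antibody binding induced by the VLA-4 ligand LDV present at three times its Kd; 0% = LDV ligand with antibody and no compound and 100% = antibody without LDV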); conditions: HUTS-21 LIBS mAb binding, at 6.7 µM, stronger effect = higher value, binding induced by LDV ligand
[8] = calorie-restriction mimetic ROS inhibitors, yeast – validation compound set, pilot screen (AID 2706;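 active = superoxide response below 65% of plate, a cut near 3 SD across the whole screen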;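 also: yeast exposed to compound for one week at 30 degrees C before staining; 100% = mean of all compound wells on the same plate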); conditions: S. cerevisiae aging, superoxide DHE fluorescence; at 10 µM; stronger effect = lower value
[9] = biological target: Beta-adrenergic receptor kinase 1 (Homo sapiens) (UniProt P25098); test: GRK2 binders displacing RNA aptamer, biochemical, validation, human GRK2, bead flow cytometry (AID 488806;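 active = aptamer binding inhibition above 30%, about 3 SD of noise from non-fluorescent compounds; inactive = inhibition at or below 30%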); conditions: bead-bound GRK2, FAM-aptamer displacement, at 10 µM, stronger effect = higher value
[10] = biological target: Beta-2 adrenergic receptor (Homo sapiens) (UniProt P07550); test: agonist-induced loss of surface beta2AR – cell-based, FAP fluorogen, flow cytometry, validation set, pilot screen (AID 504459;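 active = percent response above 42, roughly 3 SD of non-fluorescent test compounds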;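 also: agonist-driven loss of surface beta2AR via internalization measured by FAP dye flow cytometry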); conditions: Am2.2-beta2AR cells, at 10 µM, stronger effect = higher value
[11] = biological target: AP-2 complex subunit beta (Homo sapiens) (UniProt P63010); test: beta-arrestin/AP2 interaction blockers – biochemical, validation set, GST-AP2 beads, flow cytometry, pilot screen (AID 504541;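 active = inhibition above 54%, about 3 SD of non-fluorescent compounds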;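 also: AP2 carries R879A mutation and is captured from E. coli lysate; bead-bound FITC arrestin peptide fluorescence measuring arrestin peptide binding to AP2; 0% = DMSO wells and 100% = excess unlabeled arrestin peptide control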); conditions: FITC arrestin peptide, at 10 µM, stronger effect = higher value, AP2 beta2 appendage fragment, R879A mutant
[12] = cytosolic pH regulators acting via V-ATPase – S. cerevisiae, pHLuorin, HTS validation (AID 504600; in the data active = response above about 15%;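 also: plate controls were DMSO for no effect and reference compound for full effect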); conditions: V-ATPase proton transport, at 10 µM, stronger effect = higher value
[13] = system: anti-desmoglein-3 scFv antibody binding to human DSG3; test: blockers of pathogenic pemphigus antibody–desmoglein-3 binding – biochemical, validation compound set, bead-based, flow cytometry, pilot screen (AID 588368); conditions: Protein G beads, DSG3-Fc, scFv-GFP binding, at 10 µM, stronger effect = lower value;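 also: signal is the median channel fluorescence of bead-bound GFP antibody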
[14] = Nile Red efflux blockade in pump-expressing yeast – validation compound set, multiplex, phenotypic, pilot screen (AID 588506;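 active = efflux inhibition above 0.42, the validation set average plus 4 SD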;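 also: Nile Red retained in cells so higher fluorescence means more efflux inhibition; 0 = negative control wells and 1 = enniatin B 25 µM full block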); conditions: S. cerevisiae pump-expressing triplex, Nile Red efflux flow cytometry; at 10 µM; stronger effect = higher value; the pumps come from Candida albicans
[15] = biological target: ATP-binding cassette sub-family B member 6 (Homo sapiens) (UniProt Q9NP58); test: blockers of ABCB6-driven porphyrin uptake – K562-ABCB6 cells, flow cytometry, validation set, pilot screen (AID 588550;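 active = inhibition above the screen-wide mean plus 3 SD, about 51%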;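 also: 0% = DMSO wells and 100% = benzethonium chloride 70 µM positive control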); conditions: K562-ABCB6 porphyrin accumulation, 1 h, at 10 µM, stronger effect = higher value
[16] = AML differentiation inducers, ER-HoxA9 marrow cells – cell-based, GFP/MAC1 double positive, flow cytometry, validation set, primary screen (AID 588685;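 active = differentiation response of at least 50%, scaled between solvent and reference control, from cells with both markers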;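 also: compound exposure lasts four days before antibody staining and flow analysis; 0% = DMSO wells and 100% = 5 µM fulvestrant positive control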); conditions: stronger effect = higher value, normalized: vehicle 0, fulvestrant 100

AP-2 complex subunit beta (Homo sapiens), sequence (P63010 whole entry, looked up, the tested form may be a part, one chain of several): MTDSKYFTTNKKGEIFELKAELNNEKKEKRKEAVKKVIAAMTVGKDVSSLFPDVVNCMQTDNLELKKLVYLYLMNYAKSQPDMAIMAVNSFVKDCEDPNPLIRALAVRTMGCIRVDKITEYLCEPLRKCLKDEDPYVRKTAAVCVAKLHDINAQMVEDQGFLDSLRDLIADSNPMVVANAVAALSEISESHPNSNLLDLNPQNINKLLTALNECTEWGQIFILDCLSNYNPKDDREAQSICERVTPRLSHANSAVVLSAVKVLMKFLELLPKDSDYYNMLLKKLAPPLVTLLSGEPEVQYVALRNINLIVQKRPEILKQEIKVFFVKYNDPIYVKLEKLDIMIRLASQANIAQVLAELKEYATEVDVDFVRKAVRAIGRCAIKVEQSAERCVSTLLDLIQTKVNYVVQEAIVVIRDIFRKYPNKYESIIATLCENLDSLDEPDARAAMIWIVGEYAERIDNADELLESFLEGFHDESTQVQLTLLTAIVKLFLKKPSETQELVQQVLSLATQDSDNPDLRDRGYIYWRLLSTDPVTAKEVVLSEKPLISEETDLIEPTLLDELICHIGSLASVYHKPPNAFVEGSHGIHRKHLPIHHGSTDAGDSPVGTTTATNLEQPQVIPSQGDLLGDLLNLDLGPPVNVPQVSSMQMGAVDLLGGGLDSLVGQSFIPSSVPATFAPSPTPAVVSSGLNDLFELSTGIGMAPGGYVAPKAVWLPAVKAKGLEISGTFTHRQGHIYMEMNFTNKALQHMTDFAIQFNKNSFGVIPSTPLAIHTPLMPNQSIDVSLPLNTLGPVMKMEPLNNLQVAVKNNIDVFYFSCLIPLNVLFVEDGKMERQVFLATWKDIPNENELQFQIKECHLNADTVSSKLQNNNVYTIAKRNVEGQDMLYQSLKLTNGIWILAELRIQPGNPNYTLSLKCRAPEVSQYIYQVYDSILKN
Beta-2 adrenergic receptor (Homo sapiens), sequence (P07550 whole entry, looked up): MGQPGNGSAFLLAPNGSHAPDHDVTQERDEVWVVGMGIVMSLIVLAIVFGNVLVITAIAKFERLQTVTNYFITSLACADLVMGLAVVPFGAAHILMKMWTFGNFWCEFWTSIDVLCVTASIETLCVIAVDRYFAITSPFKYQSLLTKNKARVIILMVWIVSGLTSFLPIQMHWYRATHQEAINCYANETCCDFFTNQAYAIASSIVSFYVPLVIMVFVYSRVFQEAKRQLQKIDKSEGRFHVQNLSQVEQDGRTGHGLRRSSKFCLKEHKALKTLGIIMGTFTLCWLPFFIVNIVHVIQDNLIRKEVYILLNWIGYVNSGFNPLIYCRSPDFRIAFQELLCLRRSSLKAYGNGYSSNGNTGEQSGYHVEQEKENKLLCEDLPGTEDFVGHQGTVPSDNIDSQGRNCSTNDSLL
Integrin beta-1 (Homo sapiens) + Integrin alpha-4 (Homo sapiens), sequence (P05556 whole entry, looked up): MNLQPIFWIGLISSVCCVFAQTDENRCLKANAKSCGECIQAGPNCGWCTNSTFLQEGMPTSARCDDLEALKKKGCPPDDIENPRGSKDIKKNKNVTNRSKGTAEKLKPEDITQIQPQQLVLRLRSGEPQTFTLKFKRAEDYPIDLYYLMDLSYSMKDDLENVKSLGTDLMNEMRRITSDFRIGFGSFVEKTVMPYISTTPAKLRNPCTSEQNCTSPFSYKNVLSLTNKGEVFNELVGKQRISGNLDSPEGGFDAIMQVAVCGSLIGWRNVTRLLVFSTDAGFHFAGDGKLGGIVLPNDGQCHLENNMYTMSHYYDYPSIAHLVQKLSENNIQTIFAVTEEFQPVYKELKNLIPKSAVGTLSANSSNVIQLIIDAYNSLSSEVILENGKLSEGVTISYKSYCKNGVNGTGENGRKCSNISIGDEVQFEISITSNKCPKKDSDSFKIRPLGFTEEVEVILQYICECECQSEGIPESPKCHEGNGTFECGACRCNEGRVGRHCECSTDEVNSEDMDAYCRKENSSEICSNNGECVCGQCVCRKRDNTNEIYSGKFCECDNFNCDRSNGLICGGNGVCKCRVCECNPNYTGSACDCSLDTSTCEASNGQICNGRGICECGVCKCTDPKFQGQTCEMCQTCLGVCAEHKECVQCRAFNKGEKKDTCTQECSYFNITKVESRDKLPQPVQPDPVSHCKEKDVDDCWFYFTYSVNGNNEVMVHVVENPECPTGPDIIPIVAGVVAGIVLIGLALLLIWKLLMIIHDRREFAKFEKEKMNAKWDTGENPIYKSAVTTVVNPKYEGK
Integrin beta-1 (Homo sapiens) + Integrin alpha-4 (Homo sapiens), sequence (P13612 whole entry, looked up): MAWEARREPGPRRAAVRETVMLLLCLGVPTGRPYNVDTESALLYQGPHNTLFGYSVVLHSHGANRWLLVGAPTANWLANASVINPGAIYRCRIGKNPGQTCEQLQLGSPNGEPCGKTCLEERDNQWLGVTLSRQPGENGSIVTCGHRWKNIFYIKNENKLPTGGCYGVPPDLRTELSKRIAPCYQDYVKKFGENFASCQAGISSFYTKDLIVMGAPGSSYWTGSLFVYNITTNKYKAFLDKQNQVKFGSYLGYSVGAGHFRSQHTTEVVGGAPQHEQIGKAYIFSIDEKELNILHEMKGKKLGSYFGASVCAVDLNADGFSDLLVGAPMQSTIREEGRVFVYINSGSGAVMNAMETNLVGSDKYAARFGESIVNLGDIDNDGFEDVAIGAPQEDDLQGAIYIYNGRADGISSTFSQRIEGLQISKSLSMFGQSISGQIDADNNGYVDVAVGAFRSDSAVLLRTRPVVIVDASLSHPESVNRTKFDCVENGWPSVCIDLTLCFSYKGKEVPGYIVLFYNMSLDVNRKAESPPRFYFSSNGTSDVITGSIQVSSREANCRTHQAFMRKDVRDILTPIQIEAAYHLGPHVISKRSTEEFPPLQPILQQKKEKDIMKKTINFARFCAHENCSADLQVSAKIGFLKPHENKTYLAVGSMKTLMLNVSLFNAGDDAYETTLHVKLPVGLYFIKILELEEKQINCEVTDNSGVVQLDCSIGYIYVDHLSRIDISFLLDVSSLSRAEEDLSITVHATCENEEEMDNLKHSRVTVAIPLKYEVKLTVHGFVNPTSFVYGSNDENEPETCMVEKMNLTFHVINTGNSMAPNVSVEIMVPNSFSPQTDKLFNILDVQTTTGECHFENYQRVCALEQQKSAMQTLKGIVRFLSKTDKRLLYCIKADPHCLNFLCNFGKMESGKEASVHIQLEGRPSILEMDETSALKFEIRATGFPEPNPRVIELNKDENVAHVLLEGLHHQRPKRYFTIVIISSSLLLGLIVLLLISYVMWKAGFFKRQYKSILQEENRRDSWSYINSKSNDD
ATP-binding cassette sub-family B member 6 (Homo sapiens), sequence (Q9NP58 whole entry, looked up): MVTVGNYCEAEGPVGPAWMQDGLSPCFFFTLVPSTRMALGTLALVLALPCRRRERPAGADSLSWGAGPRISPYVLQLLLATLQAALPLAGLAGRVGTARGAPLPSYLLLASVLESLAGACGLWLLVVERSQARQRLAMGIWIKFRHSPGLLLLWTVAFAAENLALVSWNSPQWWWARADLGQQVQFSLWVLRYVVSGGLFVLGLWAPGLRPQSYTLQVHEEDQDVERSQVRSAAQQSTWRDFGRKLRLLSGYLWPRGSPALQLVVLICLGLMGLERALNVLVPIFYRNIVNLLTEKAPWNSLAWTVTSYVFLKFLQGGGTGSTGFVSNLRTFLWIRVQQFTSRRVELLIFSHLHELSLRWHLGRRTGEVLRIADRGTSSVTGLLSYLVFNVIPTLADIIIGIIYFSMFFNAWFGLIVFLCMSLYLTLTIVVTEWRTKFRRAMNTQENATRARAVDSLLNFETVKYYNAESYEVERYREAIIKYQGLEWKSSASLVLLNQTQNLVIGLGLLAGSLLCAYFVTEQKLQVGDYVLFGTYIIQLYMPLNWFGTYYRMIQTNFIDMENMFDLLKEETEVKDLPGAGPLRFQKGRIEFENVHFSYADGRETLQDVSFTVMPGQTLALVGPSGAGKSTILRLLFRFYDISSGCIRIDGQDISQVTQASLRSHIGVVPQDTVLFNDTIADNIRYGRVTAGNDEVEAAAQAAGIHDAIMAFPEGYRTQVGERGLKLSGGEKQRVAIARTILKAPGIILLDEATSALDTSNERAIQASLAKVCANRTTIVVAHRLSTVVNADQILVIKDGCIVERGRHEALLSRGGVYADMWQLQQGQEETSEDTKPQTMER
Beta-adrenergic receptor kinase 1 (Homo sapiens), sequence (P25098 whole entry, looked up): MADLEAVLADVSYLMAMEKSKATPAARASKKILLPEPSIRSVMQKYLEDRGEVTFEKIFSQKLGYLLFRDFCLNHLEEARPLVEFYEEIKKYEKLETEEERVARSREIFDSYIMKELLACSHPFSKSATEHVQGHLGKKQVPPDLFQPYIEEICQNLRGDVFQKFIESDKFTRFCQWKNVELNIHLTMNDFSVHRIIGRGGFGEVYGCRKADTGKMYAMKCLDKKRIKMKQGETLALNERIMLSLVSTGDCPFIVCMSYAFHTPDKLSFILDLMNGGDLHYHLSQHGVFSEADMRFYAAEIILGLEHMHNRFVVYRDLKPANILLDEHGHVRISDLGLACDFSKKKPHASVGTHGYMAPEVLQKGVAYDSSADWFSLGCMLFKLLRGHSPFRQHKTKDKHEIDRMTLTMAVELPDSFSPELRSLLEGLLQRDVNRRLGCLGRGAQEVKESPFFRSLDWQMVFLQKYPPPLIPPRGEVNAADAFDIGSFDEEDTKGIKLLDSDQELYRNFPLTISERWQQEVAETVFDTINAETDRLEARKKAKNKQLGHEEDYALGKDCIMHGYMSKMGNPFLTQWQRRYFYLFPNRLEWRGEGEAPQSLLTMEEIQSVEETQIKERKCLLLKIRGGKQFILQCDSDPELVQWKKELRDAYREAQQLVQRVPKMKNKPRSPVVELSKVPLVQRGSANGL

SMILES | percent of DMSO control GFP [1] | GFP response vs DMSO [2] | percent response of DMSO control [3] | GFP response vs DMSO [4] | GFP response, % of DMSO [5] | double positive events [6] | vesicle binding response [6] | inhibition [7] | superoxide response (% of plate) [8] | aptamer binding inhibition [9] | response [10] | inhibition [11] | response [12] | binding (% of control) [13] | efflux inhibition (fraction of control) [14] | inhibition [15] | differentiation response [16]
CSCCC(NC(=O)OC(C)(C)C)C(=O)Oc1ccc2c(=O)c(-c3ccc4c(c3)OCCO4)coc2c1 (stereo not drawn) | 95.9% (inactive) | 107% (inactive) | 94.8% (inactive) | 132% (inactive) | 102% (inactive) | 59.4% | 190% (inactive) | -1.79% (inactive) | 99.7% (inactive) | 2% (inactive) | 0.95% (inactive) | 3.81% (inactive) | -3.69% (inactive) | 100% (inactive) | -0.1 (inactive) | 1% (inactive) | 5.6% (inactive)
Cc1ccc(SCC(=O)Nc2nccs2)cc1 | 101% (inactive) | 105% (inactive) | 98.6% (inactive) | 120% (inactive) | 99.7% (inactive) | 60.5% | 4850% (inactive) | 6.4% (inactive) | 110% (inactive) | 4% (inactive) | -0.63% (inactive) | -4.67% (inactive) | -0.83% (inactive) | 95.3% (inactive) | -0.24 (inactive) | 4% (inactive) | -2.4% (inactive)
CC(C)c1ccc(NC(=O)CNS(=O)(=O)c2ccc(F)cc2)cc1 | 99.3% (inactive) | 107% (inactive) | 101% (inactive) | 120% (inactive) | 102% (inactive) | 57.6% | 260% (inactive) | -3.16% (inactive) | 114% (inactive) | -1% (inactive) | -11.4% (inactive) | -6.24% (inactive) | -3.77% (inactive) | 100% (inactive) | -0.1 (inactive) | 1% (inactive) | -13.6% (inactive)
CC(OC(=O)c1cc(=O)[nH]c2ccccc12)C(=O)c1ccccc1 (stereo not drawn) | 99.6% (inactive) | 101% (inactive) | 106% (inactive) | 107% (inactive) | 105% (inactive) | 58.9% | 174% (inactive) | -15.8% (inactive) | 96.4% (inactive) | -2% (inactive) | 1.78% (inactive) | -9.56% (inactive) | 0.61% (inactive) | 106% (inactive) | -0.61 (inactive) | 41% (inactive) | -4.57% (inactive)
CC(C)(C)OC(=O)NCCC(=O)Oc1ccc2ccc(=O)oc2c1 | 100% (inactive) | 91.9% (inactive) | 98.6% (inactive) | 76% (inactive) | 84% (inactive) | 56.1% | 238% (inactive) | -1.79% (inactive) | 101% (inactive) | 4% (inactive) | 7.52% (inactive) | 17.2% (inactive) | 7.71% (inactive) | 101% (inactive) | 0.05 (inactive) | 3% (inactive) | -12% (inactive)
Cc1ccc2c(c1)C(O)(C1COC(C)(C)CC1=O)C(=O)N2C (stereo not drawn) | 107% (inactive) | 105% (inactive) | 104% (inactive) | 99.1% (inactive) | 98.8% (inactive) | 59.3% | 214% (inactive) | 12.3% (inactive) | 103% (inactive) | 2% (inactive) | -0.64% (inactive) | -0.06% (inactive) | -9.91% (inactive) | 102% (inactive) | 0.05 (inactive) | 12% (inactive) | 23.2% (inactive)
Cc1ccsc1C1NC(=O)c2ccccc2N1 (stereo not drawn) | 103% (inactive) | 95.2% (inactive) | 94.8% (inactive) | 93.1% (inactive) | 93.8% (inactive) | 59.5% | 266% (inactive) | 0.94% (inactive) | 102% (inactive) | 1% (inactive) | -6.32% (inactive) | -5.8% (inactive) | -1.97% (inactive) | 97.6% (inactive) | -0.28 (inactive) | 6% (inactive) | -15.2% (inactive)
O=C(NC(Nc1ccccn1)C(Cl)(Cl)Cl)c1ccccc1 (stereo not drawn) | 100% (inactive) | 102% (inactive) | 103% (inactive) | 103% (inactive) | 102% (inactive) | 58.7% | 157% (inactive) | -13.2% (inactive) | 91.6% (inactive) | -1% (inactive) | 1.87% (inactive) | -6.1% (inactive) | -1.51% (inactive) | 99.8% (inactive) | 0.25 (inactive) | -8% (inactive) | -10.4% (inactive)
Cc1cccc2c(=O)n3c(nc12)CCCCC3 | 99.3% (inactive) | 101% (inactive) | 97.6% (inactive) | 119% (inactive) | 104% (inactive) | 57% | 172% (inactive) | -14.5% (inactive) | 105% (inactive) | -3% (inactive) | -4.11% (inactive) | -3.62% (inactive) | 0.7% (inactive) | 105% (inactive) | -0.41 (inactive) | 2% (inactive) | 36.4% (inactive)
